For orientation: AC50 means the concentration at which the activity in the assay is half-maximal.

The record followed here is PubChem BioAssay AID1851 (National Center for Advancing Translational Sciences (NCATS), 2009).

Each structure is given as a SMILES string. Where “and” joins values, the source holds several entries; their conditions need not be identical. Identical values can stand only once. Among all 16,000 compounds or so, about 5,800 (36%) were called active. Roughly 23% stayed inconclusive and do not appear here. Calls follow the shape of the dose curve; as a rule, active = well fitted curve in the direction sought with a large enough effect; inconclusive = small, poorly fitted or top-dose-only effect, or effect the other way; inactive = no such curve, though single readings can be large or run the other way. The list shows a part of the results. Some structures have more than one record in an assay (separate samples or runs), and their calls can disagree.
% is scaled to controls: 0 for no effect and ±100 for the full control effect.

Cytochrome P450 2C19 (Homo sapiens), sequence (P33261 whole entry, looked up): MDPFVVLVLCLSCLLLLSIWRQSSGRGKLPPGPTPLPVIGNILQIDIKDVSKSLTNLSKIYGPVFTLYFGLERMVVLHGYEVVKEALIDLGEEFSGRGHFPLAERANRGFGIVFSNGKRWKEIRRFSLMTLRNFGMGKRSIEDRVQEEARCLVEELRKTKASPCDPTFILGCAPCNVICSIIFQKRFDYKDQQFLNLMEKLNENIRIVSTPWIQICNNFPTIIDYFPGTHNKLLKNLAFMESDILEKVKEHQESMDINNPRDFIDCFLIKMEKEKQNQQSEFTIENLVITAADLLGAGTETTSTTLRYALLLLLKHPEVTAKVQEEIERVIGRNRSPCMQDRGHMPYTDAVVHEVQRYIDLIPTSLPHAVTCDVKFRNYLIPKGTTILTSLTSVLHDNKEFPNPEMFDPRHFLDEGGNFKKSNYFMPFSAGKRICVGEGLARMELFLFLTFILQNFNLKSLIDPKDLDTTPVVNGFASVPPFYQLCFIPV

The test addresses Cytochrome P450 2C19 (Homo sapiens) (UniProt P33261). As to the kind of experiment: Cytochrome panel assay with activity outcomes. The following applies: recombinant CYP, pro-luciferin dealkylation, luminescence, p450-cyp2c19; series mostly up to 57.1 µM; activity, negative = inhibition: at the top concentration.
Turning to `CN1CC[C@@]2(CCCN(C(=O)c3cc(C(F)(F)F)cc(C(F)(F)F)c3)C2)C1`, the “activity, negative = inhibition” value was 12.7% (inactive).
As for `Cc1n[nH]c(=O)nc1NCc1ccccc1Cl`, the AC50 is 28.2 µM (active).
Consider `CCCN(CCC)CCCNC(=O)c1ccc2c(c1)N(CC)C(=O)c1ccccc1S2=O` (centres undefined), for which the “activity, negative = inhibition” value is 33.6% (inactive).
On to `O=C(CN1C(=O)c2cccc3cccc(c23)C1=O)N1CCCCCC1`, for which the “activity, negative = inhibition” value is 16.7% (inactive).
Same read-out and setting: next, `O=c1c(C=Nc2cccc(C(F)(F)F)c2)c[nH]n1-c1cccc(Cl)n1`: -14.3% (inactive).
On to `CC12COC3(C(=O)Nc4nccs4)CC1CCC32C` (centres undefined), for which the AC50 was 2.24 µM (active).
For the compound `Cc1cc(OCC(F)(F)C(F)(F)C(F)(F)C(F)(F)C(F)(F)C(F)F)nc(N)n1`, the AC50 was 3.16 µM (active).
For the compound `O=C(NCCN1CCN(Cc2ccccc2)CC1)C1CC(=O)N(C2CCCC2)C1` (centres undefined), the “activity, negative = inhibition” value was -9.63% (inactive).
As for `N#Cc1cccc(NC(=O)N2CCC3(CC2)CCN(C(=O)c2csnn2)CC3)c1`, the “activity, negative = inhibition” value is 15.6% (inactive).
For the compound `Cc1nc2cnc(N3CCN(C)CC3)nc2n(C)c1=O`, the “activity, negative = inhibition” value is 6.26% (inactive).
For the compound `O=C(O)c1cccc(SSc2cccc(C(=O)O)c2)c1`, the activity, negative = inhibition is -33.7% [at 11.4 µM] (inactive).
Regarding `CCCN1CCN(CCCNC(=O)Cn2nc(-c3ccc(C)cc3)ccc2=O)CC1`, the “activity, negative = inhibition” value is -22.7% (inactive).
As to `CCC(=O)NC(=S)N1CCN(c2ccc([N+](=O)[O-])cc2Cl)CC1`, the AC50 was 2.82 µM (active).
On to `Cc1cc(=O)n2c3ccccc3n(CC(O)CN3CCCCC3)c2c1C#N` (centres undefined), for which the “activity, negative = inhibition” value is -17.8% (inactive).
As to `Cc1cc(C)c[n+](CC(=O)c2cc3ccccc3oc2=O)c1`, the “activity, negative = inhibition” value was 4.16% (inactive).
Regarding `COc1ccc(NC(=O)N2CCC3(CC2)CCN(C(=O)c2csnn2)CC3)cc1`, the “activity, negative = inhibition” value was 6.58% (inactive).
For `Fc1ccc(C2=Nn3c(Cc4ccccc4F)nnc3SC2)cc1`, the AC50 was 3.98 µM (active).
For `CN1CCN(CCCNC(=O)c2ccc(CSCc3cccc(Cl)c3)o2)CC1`, the “activity, negative = inhibition” value was -20.9% (inactive).
In the case of `Cc1onc(C(=O)/C=C/N(C)C)c1C(=O)Nc1nccs1`, the “activity, negative = inhibition” value is -12.2% (inactive).
`CSc1ccc2c(c1)[C@H](N1CCN(C)CC1)Cc1ccccc1S2`: the concentration at half-maximal activity (AC50) entry is “inactive and 2.51 µM (active) and 7.94 µM (active)”.
For the compound `c1ccc(CSc2nnc3c4ccccc4c4ccccc4c3n2)cc1`, the activity, negative = inhibition is -34.7% [at 11.4 µM] (inactive).
Still for that read-out and setting: next, `O=C(O)[C@@H]1[C@H](C(=O)O)[C@H]2C(=O)C=C[C@H]1N2Cc1ccccc1`: 2.25% [at 11.4 µM] (inactive).
As for `Cc1cc([N+](=O)[O-])ccc1-c1ccc(C2Nc3ccccc3C(=O)N2O)o1` (centres undefined), the AC50 is 4.47 µM (active).
Same read-out and setting: next, `COc1ccc(O[C@H]2C=C[C@@H](c3ccccc3)O[C@@H]2CO/N=C(\C)CCN2CCc3nc(-c4ccccc4)c(-c4ccccc4)cc3C2)cc1`: 0.251 µM (active).
As to `C/C(=N/NC(=O)Cc1cccn1C)c1ccccc1`, the AC50 is 10 µM (active).
Regarding `COc1cc2c(cc1OC)C(C(=O)Nc1cccc(C)n1)C(c1cccnc1)N(C)C2=O` (centres undefined), the AC50 was 0.251 µM (active).
Still for that read-out and setting: next, `CCc1ccccc1NC(=S)NCc1ccc2c(c1)OCO2`: 1.26 µM (active).
For the compound `COc1ccc(CNc2ncnc3ccc(-c4c(C)noc4C)cc23)c(OC)c1`, the AC50 is 10 µM (active).
The same measure, in the same setting: next, `CCOC(=O)c1ccccc1N/C=C1\CCCCC1=O`: 22.4 µM (active); `CNC(=O)/C(C#N)=c1\s/c(=C/C(=O)OC)c(=O)n1-c1ccccc1`: 5.01 µM (active).
As for `CC(C)CN1CCCC2(CCN(C(=O)c3cnccn3)CC2)C1`, the “activity, negative = inhibition” value is -12.2% (inactive).
Turning to `CC(C)(CNC(=O)c1ccc([N+](=O)[O-])c(Cl)c1)CNC(=O)c1ccc([N+](=O)[O-])c(Cl)c1`, the half-maximal activity concentration (AC50) is 2.24 µM (active).
As for `CN1CCN(c2ncc3nc(-c4cc(F)cc(F)c4)c(=O)n(C)c3n2)CC1`, the “activity, negative = inhibition” value was -2.58% (inactive).
With `CC(=O)NN1C(=O)c2ccc(Oc3ccc([N+](=O)[O-])cc3)cc2C1=O`, the “activity, negative = inhibition” value is -26.5% (inactive).
For the compound `COc1cc(C)cc(OC)c1/C=C\C(=O)O`, the activity, negative = inhibition was -0.542% [at 11.4 µM] (inactive).
On to `Cc1ccc(C(=O)N/C(=C\c2ccc(Br)cc2)c2nc(=S)[nH][nH]2)cc1`, for which the concentration at half-maximal activity (AC50) is 11.2 µM (active).
Regarding `Cc1cc(N(CN2CCCC2=O)C(=O)c2ccc(F)cc2)no1`, the “activity, negative = inhibition” value was -20.2% (inactive).
Consider `COc1cccc(Nc2ncc3nc(-c4ccccc4)c(=O)n(C)c3n2)c1`, for which the “activity, negative = inhibition” value was -4.11% (inactive).
Still for that read-out and setting: next, `COc1cccc(Nc2ncc3nc(-c4ccc(F)cc4)c(=O)n(C)c3n2)c1`: 10% (inactive).
With `O=C(/C=C/c1cccnc1)c1ccc(NC(=O)c2cccc(Br)c2)cc1`, the AC50 is 2.51 µM (active).
Take `COc1ccc(CNc2ccnc(-c3cccc(NS(C)(=O)=O)c3)n2)c(OC)c1`: the AC50 was 15.8 µM (active).
Take `CN(CCCNC(=O)C1CCC(=O)N1Cc1ccccc1Cl)c1ccccc1` (centres undefined): the half-maximal activity concentration (AC50) is 10 µM (active).
Take `CCCCOC(=O)CSCC(=O)Nc1cc(C)on1`: the AC50 is 8.91 µM (active).
On the same count and under the same terms, next, `CCOC(=O)c1[nH]c2ccc(OC)cc2c1NC(=O)c1ccc2c(c1)OCO2`: 7.08 µM (active).
For the compound `CCOc1ccc(C2=[N+]([O-])C(C)(C)N(O)C2(C)C)cc1`, the “activity, negative = inhibition” value was 2.26% (inactive).
With `Cc1[nH]c2ccccc2c1CCNC(=O)c1ccc2c(c1[N+](=O)[O-])C(=O)c1ccccc1C2=O`, the AC50 is 1.26 µM (active).
On the same count and under the same terms, next, `O=C(N/N=C/c1ccc(O)cc1)c1csc2ccccc12`: 14.1 µM (active); `O=[N+]([O-])c1ccc(C2CCCC/C2=N\OCc2cccc(F)c2)c([N+](=O)[O-])c1` (centres undefined): 7.08 µM (active).
Regarding `CC(=O)O[C@]12CC[N@+]3(C)CCCC[C@@H]3[C-]1Nc1ccccc12`, the “activity, negative = inhibition” value was 34.8% [at 11.4 µM] (inactive).
